# Source: PubChem BioAssay (NCATS)
# Unmarked numbers belong to inactive results. Results filed as inconclusive are left out. A call without a number means that no potency is given here. Active and inactive are the calls of the source. Calls come from the whole dose curve; as a rule, active = well fitted curve in the direction sought with a large enough effect; inconclusive = small, poorly fitted or top-dose-only effect, or another doubt; inactive = no such curve, though single readings can be large; an effect the other way counts as inactive or inconclusive.
# How the values were obtained:
# [1] = molecular target: Furin (Homo sapiens) (UniProt P09958); test: Furin counterscreen qHTS for Zika virus inhibitors (AID 1347149); note: nearly all actives have a fitted effect of over 70% in size; note: potency is the fitted concentration of half-maximal effect;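 for activity change, negative = inhibition: purified recombinant full-length human furin enzyme at 5 nM; fluorescence gain from furin cutting a BOC-RVRR-AMC peptide substrate over 15 min; top concentration of the series differs between compounds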
# Chain of Furin (Homo sapiens) (P09958 whole entry, looked up): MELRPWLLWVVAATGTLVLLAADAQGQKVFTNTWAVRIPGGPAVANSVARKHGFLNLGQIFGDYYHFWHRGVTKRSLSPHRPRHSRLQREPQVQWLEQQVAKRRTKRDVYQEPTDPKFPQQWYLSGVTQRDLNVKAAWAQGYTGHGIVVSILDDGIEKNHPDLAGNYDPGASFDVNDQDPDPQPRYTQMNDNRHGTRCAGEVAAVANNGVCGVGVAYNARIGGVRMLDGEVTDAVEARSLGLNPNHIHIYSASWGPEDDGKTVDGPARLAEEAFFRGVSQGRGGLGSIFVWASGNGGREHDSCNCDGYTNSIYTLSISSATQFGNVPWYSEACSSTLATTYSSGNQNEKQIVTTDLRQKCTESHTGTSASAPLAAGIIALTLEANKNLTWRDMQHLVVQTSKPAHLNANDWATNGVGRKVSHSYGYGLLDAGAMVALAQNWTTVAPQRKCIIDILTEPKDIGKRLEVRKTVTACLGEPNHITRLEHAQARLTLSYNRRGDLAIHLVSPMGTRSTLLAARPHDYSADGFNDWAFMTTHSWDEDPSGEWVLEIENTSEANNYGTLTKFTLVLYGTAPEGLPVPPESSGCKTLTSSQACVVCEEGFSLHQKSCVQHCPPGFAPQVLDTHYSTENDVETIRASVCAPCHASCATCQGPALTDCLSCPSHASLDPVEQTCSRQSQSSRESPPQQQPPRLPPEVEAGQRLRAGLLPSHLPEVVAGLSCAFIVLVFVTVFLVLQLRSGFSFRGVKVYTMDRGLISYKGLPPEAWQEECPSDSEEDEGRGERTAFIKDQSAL
# In short: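 Fluorogenic cleavage of BOC-RVRR-AMC (2 microM final, Km ~15 µM) was monitored (ex 340, em 450 nm) at 37C after 15 min RT preincubation of 5 nM furin with compounds in HEPES pH 7.0 buffer with CaCl2 and Triton X-100. Percent inhibition was fitted to a 4-parameter Hill curve.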
# [2] = Confirmatory screen GU Rhodamine qHTS for Zika virus inhibitors qHTS (AID 1347157); note: nearly all actives have a fitted effect of over 70% in size; note: potency is the fitted concentration of half-maximal effect
# In short: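 Compounds, tested up to 114 microM, were incubated for 15 minutes with 25 nM unlinked NS2B-NS3 protease at pH 8.0. Cleavage of 1.5 microM Rhodamine110 substrate was then followed by fluorescence for 15 minutes.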
# [3] = ZIKV-mCherry secondary qHTS for Zika virus inhibitors (AID 1347158); note: potency is the fitted concentration of half-maximal effect; for activity change, negative = inhibition: top concentration of the series differs between compounds
# In short: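 After overnight seeding at 37 °C, Vero cells receive compound and then ZIKV-mCherry (MOI 1). Following 48-72 h infection, cells are fixed, counterstained with Hoechst, and imaged; percent infected cells is derived from an mCherry intensity cut-off of 450 RFU.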
# [4] = Confirmatory screen NINDS Rhodamine qHTS for Zika virus inhibitors (AID 1347161); note: nearly all actives have a fitted effect of over 60% in size; note: potency is the fitted concentration of half-maximal effect;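 for activity change, negative = inhibition: purified Zika NS2B-NS3 protease with linked NS2B cofactor domain and Rhodamine110 peptide substrate; series mostly up to about 110 µM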
# In short: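 Aprotinin served as in-plate control. Conditions: 25 nM linked NS2B-NS3, pH 8.0 Tris buffer, titrated compounds, 15 min preincubation and 15 min reaction with 1.5 microM Rhod110 substrate at room temperature.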
# [5] = test system: Zika virus NS2B-NS3 protease (linked); test: 384 well plate NINDS AMC confirmatory qHTS for Zika virus inhibitors (AID 1347163); note: nearly all actives have a fitted effect of over 50% in size; note: potency is the fitted concentration of half-maximal effect;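 for activity change, negative = inhibition: linked protease at 5 30 or 60 nM final depending on run; fluorescence of AMC released from Ac-VKTGKR-AMC peptide cleaved by the protease; top concentration of the series differs between compounds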
# In short: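 Linked protease 5/30/60 nM final; cpds up to 1 mM final, ~15 min preinc. Substrate Ac-VKTGKR-AMC 30 microM final. RT, dark, 25 min; FI ex 355/em 460; normalized to no-enzyme/no-inhibitor ctrls.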
# [6] = test system: Zika virus NS2B-NS3 protease (linked construct); test: 384 well plate NINDS Rhodamine confirmatory qHTS for Zika virus inhibitors (AID 1347164);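 note: fluorescence from protease cleavage of Ac-LKRR-rhodamine 110 substrate; nearly all actives have a fitted effect of over 65% in size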; note: potency is the fitted concentration of half-maximal effect; for activity change, negative = inhibition: top concentration of the series differs between compounds
# In short: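 Linked protease at a final 5 nM, 30 nM or 60 nM was preincubated ~15 min with compounds, then given 10 microM Ac-LKRR-Rhodamine 110. Fluorescence (ex 485/em 538 nm) after 25 min in the dark at room temperature.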
# [7] = molecular target: Rap guanine nucleotide exchange factor 3 (Homo sapiens) (UniProt O95398); test: Confirmatory qHTS for antagonist of cAMP-regulated guanine nucleotide exchange factor 3 (EPAC1) (AID 1645880); note: potency is the fitted concentration of half-maximal effect; nearly all actives have a fitted effect of over 55% in size
# Chain of Rap guanine nucleotide exchange factor 3 (Homo sapiens) (O95398 whole entry, looked up): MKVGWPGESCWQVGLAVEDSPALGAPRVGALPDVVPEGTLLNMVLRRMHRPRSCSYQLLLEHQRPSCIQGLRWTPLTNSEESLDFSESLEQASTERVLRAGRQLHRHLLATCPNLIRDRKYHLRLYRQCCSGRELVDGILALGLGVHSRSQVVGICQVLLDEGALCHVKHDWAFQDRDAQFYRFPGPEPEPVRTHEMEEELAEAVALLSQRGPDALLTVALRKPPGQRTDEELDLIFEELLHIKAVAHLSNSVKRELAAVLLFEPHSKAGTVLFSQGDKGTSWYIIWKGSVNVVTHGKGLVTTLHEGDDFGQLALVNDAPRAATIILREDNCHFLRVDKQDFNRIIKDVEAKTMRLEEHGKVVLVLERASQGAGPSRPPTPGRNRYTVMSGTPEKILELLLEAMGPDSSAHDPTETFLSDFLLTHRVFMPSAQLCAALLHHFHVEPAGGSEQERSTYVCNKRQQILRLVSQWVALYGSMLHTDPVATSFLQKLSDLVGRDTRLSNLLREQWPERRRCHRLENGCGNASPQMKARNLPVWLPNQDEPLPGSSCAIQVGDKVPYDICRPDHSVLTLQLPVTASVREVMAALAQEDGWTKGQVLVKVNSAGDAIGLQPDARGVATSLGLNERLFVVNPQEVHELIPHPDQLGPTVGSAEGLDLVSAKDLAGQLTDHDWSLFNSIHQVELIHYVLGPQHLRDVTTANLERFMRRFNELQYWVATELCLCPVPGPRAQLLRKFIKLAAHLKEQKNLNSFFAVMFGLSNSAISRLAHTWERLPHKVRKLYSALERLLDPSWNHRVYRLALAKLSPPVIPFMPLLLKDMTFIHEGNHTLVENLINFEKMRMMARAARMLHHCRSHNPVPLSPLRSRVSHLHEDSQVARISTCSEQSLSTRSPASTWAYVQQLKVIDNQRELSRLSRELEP
# In short: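 Nucleotide exchange uses 100 nM EPAC1, 250 nM RAP1B-BODIPY-GDP and 50 uM GDP, with compounds in a concentration-titration series. After 5 min at room temperature, fluorescence (480 nm ex/540 nm em) is read every 5 min for 30 min. Data are normalized to control ATA and DMSO.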
# [8] = molecular target: Rap guanine nucleotide exchange factor 3 (Homo sapiens) (UniProt O95398); test: Confirmatory qHTS for agonist of cAMP-regulated guanine nucleotide exchange factor 3 (EPAC1) (AID 1645881);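 note: EPAC1 catalysed release of BODIPY-GDP from Rap1B seen as fluorescence loss; nearly all actives have a fitted effect of over 75% in size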
# [9] = molecular target: Rap guanine nucleotide exchange factor 4 (Homo sapiens) (UniProt Q8WZA2); test: Confirmatory qHTS for agonist of cAMP-regulated guanine nucleotide exchange factor 4 (EPAC2) (AID 1645884);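 note: nucleotide exchange releases bodipy-GDP from Rap1 and this lowers its fluorescence; nearly all actives have a fitted effect of over 65% in size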
# Chain of Rap guanine nucleotide exchange factor 4 (Homo sapiens) (Q8WZA2 whole entry, looked up): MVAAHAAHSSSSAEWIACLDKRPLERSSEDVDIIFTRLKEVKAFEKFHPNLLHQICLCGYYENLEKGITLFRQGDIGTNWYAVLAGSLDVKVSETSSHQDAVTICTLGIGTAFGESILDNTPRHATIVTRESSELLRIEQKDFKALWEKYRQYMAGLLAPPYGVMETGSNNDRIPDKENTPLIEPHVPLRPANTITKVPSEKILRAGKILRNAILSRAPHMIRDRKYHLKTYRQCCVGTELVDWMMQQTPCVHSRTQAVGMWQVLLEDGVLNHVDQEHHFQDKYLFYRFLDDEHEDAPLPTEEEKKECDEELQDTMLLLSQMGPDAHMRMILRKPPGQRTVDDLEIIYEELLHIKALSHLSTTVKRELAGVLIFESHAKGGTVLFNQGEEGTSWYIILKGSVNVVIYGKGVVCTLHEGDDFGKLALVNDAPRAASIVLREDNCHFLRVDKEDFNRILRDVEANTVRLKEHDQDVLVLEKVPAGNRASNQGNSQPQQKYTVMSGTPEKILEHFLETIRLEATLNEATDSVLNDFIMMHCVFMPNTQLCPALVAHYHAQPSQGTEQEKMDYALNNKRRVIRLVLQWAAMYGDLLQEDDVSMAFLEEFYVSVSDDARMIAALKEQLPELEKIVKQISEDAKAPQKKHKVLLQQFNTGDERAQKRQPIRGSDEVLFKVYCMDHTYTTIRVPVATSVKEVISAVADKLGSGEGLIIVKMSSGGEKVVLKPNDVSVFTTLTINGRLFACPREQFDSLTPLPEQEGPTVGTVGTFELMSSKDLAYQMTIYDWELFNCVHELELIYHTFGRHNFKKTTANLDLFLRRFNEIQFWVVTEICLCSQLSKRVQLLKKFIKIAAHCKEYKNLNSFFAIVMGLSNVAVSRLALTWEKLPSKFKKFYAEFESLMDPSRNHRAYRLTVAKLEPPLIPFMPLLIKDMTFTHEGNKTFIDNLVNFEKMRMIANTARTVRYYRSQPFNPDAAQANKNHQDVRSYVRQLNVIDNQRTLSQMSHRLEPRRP
# [10] = molecular target: Rap guanine nucleotide exchange factor 4 (Homo sapiens) (UniProt Q8WZA2); test: Confirmatory qHTS for antagonist of cAMP-regulated guanine nucleotide exchange factor 4 (EPAC2) (AID 1645885); note: nearly all actives have a fitted effect of over 25% in size
# [11] = molecular target: Rap guanine nucleotide exchange factor 3 (Homo sapiens) (UniProt O95398); test: Counterscreen qHTS for antagonist of cAMP-regulated guanine nucleotide exchange factor 3 (EPAC1) (AID 1645888);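 note: fluorescence loss as bound BODIPY-GDP is released from Rap1B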
# In short: (§1)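 Rap1B–BODIPY-GDP (250 nM) with 50 uM GDP; compounds pin-transferred to 9.74 nM–152 uM final (activator) or from 7.32 nM upwards (inhibitor). Fluorescence Ex/Em 480/540 nm read at 5 and 30 min, then after adding cAMP or buffer, at room temperature.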
# [12] = molecular target: Rap guanine nucleotide exchange factor 3 (Homo sapiens) (UniProt O95398); test: Counterscreen qHTS for agonist of cAMP-regulated guanine nucleotide exchange factor 3 (EPAC1) (AID 1645889); note: nearly all actives have a fitted effect of over 40% in size
# In short: as §1
# [13] = test system: Zika virus NS2B-NS3 protease; test: Primary screen GU AMC qHTS for Zika virus inhibitors (AID 1347154); note: nearly all actives have a fitted effect of over 70% in size
# In short: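 Unlinked Zika NS2B hydrophilic domain–NS3 protease complex at 25 nM in 10 mM Tris-HCl pH 8.0, 0.01% Tween 20, with an AMC peptide substrate. Fluorescence change (340/450 nm) over 15 min at room temperature, normalized to controls, fitted to 4-parameter Hill.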
# [14] = Tertiary RLuc qRT-PCR qHTS assay for Zika virus inhibitors (AID 1347169); note: top concentration of the series differs between compounds; nearly all actives have a fitted effect of over 55% in size
# In short: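 Vero cells (1,000 per well) plated overnight at 37 degrees C, treated with compound in DMSO, then infected with recombinant ZIKV-RLuc (Cambodian) at MOI 1-2 for 48-72 hrs. Live-cell Renilla luciferase substrate added; luminescence read after 1-1.5 hrs.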
# [15] = molecular target: Cytochrome P450 3A4 (Homo sapiens) (UniProt P08684); test: qHTS Assay for Inhibitors and Substrates of Cytochrome P450 3A4 (AID 884); note: potency is the fitted concentration of half-maximal effect; nearly all actives have a fitted effect of over 50% in size
# Chain of Cytochrome P450 3A4 (Homo sapiens) (P08684 whole entry, looked up): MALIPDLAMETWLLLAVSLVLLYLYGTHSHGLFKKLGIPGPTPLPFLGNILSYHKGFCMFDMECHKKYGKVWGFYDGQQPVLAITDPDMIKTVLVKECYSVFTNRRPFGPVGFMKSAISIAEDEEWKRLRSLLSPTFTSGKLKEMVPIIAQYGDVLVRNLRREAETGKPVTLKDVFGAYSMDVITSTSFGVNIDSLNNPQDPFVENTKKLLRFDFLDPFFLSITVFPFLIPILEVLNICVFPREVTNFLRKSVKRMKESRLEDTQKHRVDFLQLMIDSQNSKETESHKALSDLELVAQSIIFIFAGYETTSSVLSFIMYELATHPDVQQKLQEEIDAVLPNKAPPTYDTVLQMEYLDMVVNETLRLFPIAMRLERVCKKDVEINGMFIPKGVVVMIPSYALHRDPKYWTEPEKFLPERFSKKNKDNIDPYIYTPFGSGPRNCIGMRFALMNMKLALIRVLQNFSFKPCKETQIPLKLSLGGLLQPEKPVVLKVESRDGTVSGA
# In short: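 20 nM human CYP3A4 with 25 uM Luciferin-PPXE (at KM) in 200 mM KPO4, preincubated 10 min with compound; NADPH regeneration started a 60 min RT reaction. Luciferin detected by luminescence, normalized to 57 uM ketoconazole as full inhibition.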
# [16] = molecular target: Cytochrome P450 3A4 (Homo sapiens) (UniProt P08684); test: qHTS Assay for Activators of Cytochrome P450 3A4 (AID 885); note: nearly all actives have a fitted effect of over 65% in size
# In short: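 20nM CYP3A4 + 25uM Luciferin-PPXE (=KM), 200mM KPO4; cpd 10 min RT; NADPH regen, 60 min RT; stop w/ detection buffer, 20 min; luminescence. Normalized to 57 uM ketoconazole.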
# [17] = Confirmation and Secondary Assay for Modulators of Hemoglobin Beta Chain Splicing at IVS2 654 locus (AID 910);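 note: HeLa cells stably carrying EGFP split by mutant beta-globin IVS2-654 intron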
# In short: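 HeLa cells stably expressing EGFP interrupted by β-globin IVS2-654 intron, seeded overnight in Opti-MEM/2% FCS, then treated 2 days at 37 °C. Restored splicing read as total peak GFP intensity per well by laser scanning cytometry (488 nm excitation, 500–520 nm emission); 500 nM antisense PNA as control.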
# [18] = molecular target: Ubiquitin carboxyl-terminal hydrolase 1 (Homo sapiens) (UniProt O94782); test: Inhibitors of USP1/UAF1: Pilot qHTS (AID 504865); note: potency is the fitted concentration of half-maximal effect; nearly all actives have a fitted effect of over 35% in size
# Chain of Ubiquitin carboxyl-terminal hydrolase 1 (Homo sapiens) (O94782 whole entry, looked up): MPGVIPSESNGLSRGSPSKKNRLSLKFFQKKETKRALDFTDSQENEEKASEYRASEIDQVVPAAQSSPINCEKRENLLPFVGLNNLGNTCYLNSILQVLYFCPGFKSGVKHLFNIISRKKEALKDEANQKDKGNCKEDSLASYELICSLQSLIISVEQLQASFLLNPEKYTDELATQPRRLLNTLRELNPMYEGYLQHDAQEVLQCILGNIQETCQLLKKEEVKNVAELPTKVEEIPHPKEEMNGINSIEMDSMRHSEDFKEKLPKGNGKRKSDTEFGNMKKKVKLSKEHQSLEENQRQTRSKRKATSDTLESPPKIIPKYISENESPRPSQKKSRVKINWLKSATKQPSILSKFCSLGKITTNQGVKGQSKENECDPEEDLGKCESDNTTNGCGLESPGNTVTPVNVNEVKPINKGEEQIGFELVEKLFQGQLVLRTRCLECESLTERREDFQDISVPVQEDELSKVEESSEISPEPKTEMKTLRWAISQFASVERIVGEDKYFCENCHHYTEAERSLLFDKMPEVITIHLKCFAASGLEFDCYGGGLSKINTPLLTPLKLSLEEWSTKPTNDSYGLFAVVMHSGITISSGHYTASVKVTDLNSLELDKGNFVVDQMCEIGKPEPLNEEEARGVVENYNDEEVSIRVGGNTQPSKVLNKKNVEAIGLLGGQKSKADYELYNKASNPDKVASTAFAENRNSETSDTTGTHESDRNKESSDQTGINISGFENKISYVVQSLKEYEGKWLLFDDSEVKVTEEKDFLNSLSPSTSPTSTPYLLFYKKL
# In short: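 USP1/UAF1 complex (1nM) preincubated with compound 15 min at room temperature, then Ub-Rho substrate (150nM final) added. Fluorescence read kinetically at 480/540 nm, 6 reads every 60 seconds. Buffer: 50mM HEPES pH 7.8, 0.5mM EDTA, 0.1 mg/ml BSA, 1mM TCEP, 0.01% Tween-20.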
compound,measurement,setting,value
O=C(O)c1c(-c2ccccc2)oc2ccc(OCc3ccc(Cl)c(Cl)c3)cc12,Potency,[1],66.3 µM (active)
same,Potency,[2],17.8 µM (active)
same,Potency,[3],8.91 µM (active)
same,Potency,[4],3.98 µM (active)
same,Potency,[5],inactive
same,Potency,[6],17.8 µM (active)
same,Potency,[7],75.7 µM (active)
same,outcome,[8],inactive
same,outcome,[9],inactive
same,"activity change, negative = inhibition",[10],10.2% [at 12.7 µM]
same,outcome,[11],inactive
same,Potency,[12],inactive
N#CC(C#N)=C(N)/C(C#N)=C/c1cc(O)c(O)c(O)c1,Potency,[1],inactive
same,Potency,[13],inactive
same,Potency,[2],44.7 µM (active)
same,Potency,[3],inactive
same,Potency,[4],31.6 µM (active)
same,Potency,[5],112 µM (active)
same,Potency,[6],inactive
same,Potency,[14],inactive
CCOC(=O)c1ccc(Nc2nc3ccccc3nc2NS(=O)(=O)c2ccc(Cl)cc2)cc1,Potency,[1],inactive
same,Potency,[2],3.16 µM (active)
same,Potency,[4],3.55 µM (active)
same,Potency,[5],inactive
O=C(O)Cn1nnc(-c2ccc(OCc3cccc(C(F)(F)F)c3)cc2)n1,Potency,[1],inactive
same,Potency,[2],25.1 µM (active)
same,Potency,[3],inactive
same,Potency,[4],8.91 µM (active)
same,Potency,[6],112 µM (active)
COc1ccc(S(=O)(=O)c2c(Nc3c(C)cccc3C)sc(C(=O)c3ccc4c(c3)OCO4)c2N)cc1,Potency,[1],23.5 µM (active)
same,Potency,[2],inactive
same,Potency,[4],inactive
O=C(CSc1nnc(-c2cccc([S+](=O)([O-])NC3CCCC3)c2)n1-c1ccccc1)Nc1ccc(C(=O)O)cc1,Potency,[1],inactive
same,Potency,[2],inactive
COC(=O)c1ccc(C(=O)Nc2ccc(-c3nc4cc(NC(=O)c5ccc(C(=O)OC)cc5)ccc4o3)cc2)cc1,Potency,[1],inactive
same,Potency,[2],inactive
same,Potency,[4],inactive
O=C(CNc1nnc(-c2ccc([S+](=O)([O-])N3CCCC3)cc2)n1-c1ccccc1)Nc1ccc(C(=O)O)cc1,Potency,[1],inactive
same,Potency,[2],inactive
same,Potency,[4],inactive
O=c1cc(-c2cc(O)c(O)c(O)c2)oc2cc(O)cc(O)c12,Potency,[15],20 µM (active)
same,Potency,[16],inactive
same,outcome,[17],inactive
same,Potency,[18],35.5 µM (active)
same,Potency,[1],inactive
same,Potency,[2],44.7 µM (active)
same,Potency,[3],inactive
same,Potency,[4],31.6 µM (active)
same,Potency,[5],63.1 µM (active)
same,Potency,[6],inactive
same,Potency,[14],inactive
O=C(O)c1ccc2c(ccc3nn(-c4ccc(/C=C/c5ccc(-n6nc7ccc8cc(C(=O)O)ccc8c7n6)cc5[S+](=O)([O-])[O-])c([S+](=O)([O-])[O-])c4)nc32)c1,Potency,[1],inactive
same,Potency,[2],2.82 µM (active)
same,Potency,[3],4.47 µM (active)
same,Potency,[4],6.31 µM (active)
same,Potency,[5],inactive
same,Potency,[6],12.6 µM (active)
same,Potency,[14],inactive
O=C(OCc1cccc(C(F)(F)F)c1)c1ccc(-c2nnn(Cc3ccc(F)cc3)n2)cc1,Potency,[1],inactive
same,Potency,[2],inactive
same,Potency,[4],inactive
CCc1ccc(S(=O)(=O)Nc2cc3c(C(=O)OCc4ccccc4)c(C)oc3c3ccccc23)cc1,Potency,[1],inactive
same,Potency,[2],inactive
same,Potency,[4],inactive
CCCCc1nn2c(=O)cc(COC(=O)c3cccc(NC(=O)c4cccc(Cl)c4)c3)nc2s1,Potency,[1],29.6 µM (active)
same,Potency,[2],inactive
